Reference: PubChem BioAssay (Tox21)
Records with an inconclusive call do not appear. The source holds several records for some structures; these can differ, active in one and inactive in another. Activity calls are given as the source filed them. Unless noted, the call rests on the fitted dose curve.

Key:
[1] = qHTS assay to identify small molecule antagonists of the sonic hedgehog signaling (Shh) pathway (AID 1259369); further: nearly all actives have a fitted effect of over 45% in size; further: potency means the concentration at half of the fitted maximal effect
Summary of the method: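 NIH/3T3 stable Gli1-Luc clone, 2,000 cells/well, 4hr settle; cpd + conditioned medium 24hr; Luc reagent 30min RT; luminescence.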

[2] = biological target: Estrogen receptor beta (Homo sapiens) (UniProt Q92731); assay: qHTS assay to identify small molecule agonists of the estrogen receptor beta (ER-beta) signaling pathway (AID 1259377; active means well fitted activation curve with a large enough effect in the signal ratio in the repeat runs, not every such curve was filed as active; the % refers to the signal ratio)
Summary of the method: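 Agonist mode cell assay in GripTite HEK293T cells expressing an ER-beta fusion that drives beta-lactamase from an Upstream Activator Sequence; 16 hr compound exposure at 37C, then 2 h LiveBLAzer B/G FRET substrate at room temperature, fluorescence read-out.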

[3] = biological target: Estrogen receptor beta (Homo sapiens) (UniProt Q92731); assay: qHTS assay to identify small molecule antagonists of the estrogen receptor beta (ER-beta) signaling pathway (AID 1259378; active means well fitted inhibition curve with a large enough effect in the signal ratio in the repeat runs, not every such curve was filed as active; the % refers to the signal ratio)
Summary of the method: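 ER-beta-UAS-bla HEK293T cells in 2% charcoal-stripped FBS medium treated with compound plus 1nM final 17-beta-estradiol for 16 hr at 37C. Beta-lactamase reporter read by FRET substrate fluorescence after 2 hours at room temperature.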

[4] = qHTS assay to identify small molecule agonists of the androgen receptor (AR) signaling pathway in the presence of an antagonist - cell viability counter screen (AID 1259379; active means well fitted curve in the direction sought with a large enough effect in the repeat runs; an effect the other way counts as inactive or inconclusive;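 further: MDA-kb2 human breast cancer cells carrying an MMTV luciferase reporter; series mostly up to about 92 µM; nearly all actives have a fitted effect of over 25% in size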)
Summary of the method: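 MDA-kb2 viability measured by CellTiter-Fluor fluorescence in the same wells as the luciferase signal; nilutamide 3.0uM final; 15-point compound titration; 16 hr at 37C.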

[5] = qHTS assay to identify small molecule agonists of the estrogen receptor beta (ER-beta) signaling pathway - cell viability counter screen (AID 1259380; active means well fitted curve in the direction sought with a large enough effect in the repeat runs; an effect the other way counts as inactive or inconclusive; further: nearly all actives have a fitted effect of over 30% in size)
Summary of the method: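 Measured: luminescence from CellTiter-Glo after 30 min at room temperature, added to wells already read for the LiveBLAzer FRET reporter (2 hr substrate); ER-beta-UAS-bla HEK293T cells had 16 hr compound treatment at 37C, 5% CO2.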

[6] = qHTS assay to identify small molecule antagonists of the estrogen receptor beta (ER-beta) signaling pathway - cell viability counter screen (AID 1259382; active means well fitted curve in the direction sought with a large enough effect in the repeat runs; an effect the other way counts as inactive or inconclusive; further: series mostly up to about 92 µM; nearly all actives have a fitted effect of over 55% in size)
Summary of the method: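 Readout: luminescence, CellTiter-Glo, same wells as bla assay. System: ER-beta-UAS-bla GripTite HEK293T, 2% charcoal-stripped FBS. Exposure: compounds plus 1nM 17-beta-estradiol, 16 hr, 37C.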

[7] = biological target: Estrogen receptor (Homo sapiens) (UniProt P03372); assay: qHTS assay to identify small molecule agonists of the estrogen receptor alpha (ER-alpha) signaling pathway in the presence of an antagonist (AID 1259383); further: nearly all actives have a fitted effect of over 15% in size; further: potency means the concentration at half of the fitted maximal effect; on activation: top concentration of the series differs between compounds
Summary of the method: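 Quantitative HTS confirmation: compounds titrated at 15 concentrations onto estrogen-deprived VM7Luc4E2 cells carrying a four-ERE luciferase construct, with ICI-182,780 present at 10.0nM final. Signal is luminescence after 22hr exposure.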

[8] = qHTS assay to identify small molecule agonists or antagonists of the thyroid stimulating hormone receptor (TSHR) signaling pathway - wild type cell line counter screen (AID 1259384)
Summary of the method: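 Wild-type Hek293 cells, 800/well, 18 h at 37C, then compound with Ro20-1724 for 30 min RT. cAMP by HTRF (cAMP-d2/anti-cAMP cryptate), 1 h RT, fluorescence read. 15 concentrations, triplicates.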

[9] = biological target: Thyrotropin receptor (Homo sapiens) (UniProt P16473); assay: qHTS assay to identify small molecule antagonists of the thyroid stimulating hormone receptor (TSHR) signaling pathway (AID 1259385); further: nearly all actives have a fitted effect of over 20% in size
Summary of the method: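 TSHR-HEK293 cells (800/well) plated 18 h, then compounds with Ro20-1724 and TSH at 1.5 ng/mL final, 30 min at room temperature. cAMP quantified by HTRF (cAMP-d2/anti-cAMP-cryptate, 1 h); 15 concentrations in triplicate.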

[10] = qHTS assay to identify small molecule agonists of the estrogen receptor alpha (ER-alpha) signaling pathway in the presence of an antagonist - cell viability counter screen (AID 1259386; active means well fitted curve in the direction sought with a large enough effect in the repeat runs; an effect the other way counts as inactive or inconclusive;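 further: series mostly up to about 92 µM; cells exposed to compounds for 22 h at 37 °C before the viability read; nearly all actives have a fitted effect of over 30% in size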)
Summary of the method: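 The test measures whether compounds kill ER-alpha reporter cells (VM7Luc4E2) under antagonist co-treatment (ICI-182,780, 10.0nM). Fluorescence from CellTiter-Fluor is read after a 22hr exposure.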

[11] = biological target: Progesterone receptor (Homo sapiens) (UniProt P06401); assay: qHTS assay to identify small molecule agonists of the progesterone receptor (PR) signaling pathway (AID 1346784); further: nearly all actives have a fitted effect of over 30% in size
Summary of the method: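 Cells (PR-UAS-bla HEK 293T, GripTite) were plated in assay medium containing 2% charcoal-stripped FBS and incubated 6 hr. Test compounds in DMSO were added for 16 hr at 37C. FRET substrate was then loaded for 2 hr at room temperature before fluorescence reading.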

[12] = qHTS assay to identify small molecule antagonists of the progesterone receptor (PR) signaling pathway - cell viability counter screen (AID 1346798; active means well fitted curve in the direction sought with a large enough effect in the repeat runs; an effect the other way counts as inactive or inconclusive; further: series mostly up to about 92 µM; nearly all actives have a fitted effect of over 50% in size)
Summary of the method: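 Counter screen for cytotoxicity: viability of PR-UAS-bla HEK293T cells was measured with CellTiter-Glo luminescence following 16 hr compound exposure in the presence of R5020.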

[13] = qHTS assay to identify small molecule agonists of the progesterone receptor (PR) signaling pathway - cell viability counter screen (AID 1346799); further: nearly all actives have a fitted effect of over 45% in size
Summary of the method: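 Cells (PR-UAS-bla HEK293T) are plated at 3,000/well in 2% charcoal-stripped FBS medium, rested 6 hr, dosed and incubated 16 hr at 37C. CellTiter-Glo is then added and luminescence measured after 30 min at room temperature.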

[14] = qHTS assay to identify small molecule antagonists of the TGF-beta/Smad signaling pathway - cell viability counter screen (AID 1346824; active means well fitted curve in the direction sought with a large enough effect in the repeat runs; an effect the other way counts as inactive or inconclusive; further: nearly all actives have a fitted effect of over 50% in size)
Summary of the method: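 SBE-bla HEK 293T cells, incubated overnight, then compound plus 0.25 ng/mL TGF-beta1 (stock added) for 5 hr at 37 C. Viability was read in the same wells by CellTiter-Glo luminescence after 30 min at room temperature.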

[15] = qHTS assay to identify small molecule agonists of the TGF-beta/Smad signaling pathway - cell viability counter screen (AID 1346829; active means well fitted curve in the direction sought with a large enough effect in the repeat runs; an effect the other way counts as inactive or inconclusive; further: nearly all actives have a fitted effect of over 45% in size; further: potency means the concentration at half of the fitted maximal effect)
Summary of the method: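 Here the cytotoxicity of library compounds is measured in SBE-bla HEK 293T cells treated for 5 hr, using CellTiter-Glo added to wells already read for the beta-lactamase reporter.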

[16] = qHTS assay to identify small molecule agonists of the TGF-beta/Smad signaling pathway (AID 1346859; active means well fitted activation curve with a large enough effect in the signal ratio in the repeat runs, not every such curve was filed as active; the % refers to the signal ratio; further: series mostly up to about 77 µM)
Summary of the method: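 Reporter line: HEK 293T with stably integrated SBE-controlled beta-lactamase. Compound exposure lasts 5 hr at 37 C and 5% CO2; substrate loading follows for 2 hr at room temperature, with emission read at 460 and 530 nm.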

[17] = biological target: Thyrotropin-releasing hormone receptor (Homo sapiens) (UniProt P34981); assay: qHTS assay to identify small molecule antagonists of the thyrotropin-releasing hormone receptor (TRHR) signaling pathway (AID 1346877; active means well fitted inhibition curve with a large enough effect in the repeat runs, not every such curve was filed as active; further: series mostly up to about 51 µM)
Summary of the method: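 Overnight-plated (18 h, 37 °C) HEK293 cells expressing TRHR were dye-loaded 2 h, treated with compound, then stimulated with TRH at 1 nM final. Fluorescence intensity was captured every second for 3 min.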

[18] = biological target: Thyrotropin-releasing hormone receptor (Homo sapiens) (UniProt P34981); assay: qHTS assay to identify small molecule agonists of the thyrotropin-releasing hormone receptor (TRHR) signaling pathway (AID 1346891);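 further: HEK293 cells expressing TRHR with calcium dye readout; series mostly up to about 58 µM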
Summary of the method: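 Cells: TRHR-Hek293, seeded and incubated 18 h. Dye loading: 2 h at 37 °C. Compound added from DMSO stock by pin tool. Read-out: kinetic calcium fluorescence over 3 min.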

[19] = biological target: Progesterone receptor (Homo sapiens) (UniProt P06401); assay: qHTS assay to identify small molecule antagonists of the progesterone receptor (PR) signaling pathway (AID 1346795; active means well fitted inhibition curve with a large enough effect in the signal ratio in the repeat runs, not every such curve was filed as active; the % refers to the signal ratio)
Summary of the method: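 Antagonist mode: compounds tested against 1 nM (final) promegestone stimulation in HEK293T cells expressing PR-UAS-bla reporter, 16 hr at 37C, 5% CO2; beta-lactamase activity detected via B/G FRET substrate after 2 hr at room temperature.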

[20] = biological target: Androgen receptor (Homo sapiens) (UniProt P10275); assay: qHTS assay to identify small molecule agonists of the androgen receptor (AR) signaling pathway in the presence of an antagonist (AID 1259381); further: nearly all actives have a fitted effect of over 15% in size
Summary of the method: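 Luminescent ONE-Glo read, 30min at room temperature, follows 16hr compound exposure (15 concentrations) of MDA-kb2 cells at 37C, 0% CO2, with nilutamide added at 3.0uM final.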

Measured: Potency

Chain of Progesterone receptor (Homo sapiens) (P06401 whole entry, looked up): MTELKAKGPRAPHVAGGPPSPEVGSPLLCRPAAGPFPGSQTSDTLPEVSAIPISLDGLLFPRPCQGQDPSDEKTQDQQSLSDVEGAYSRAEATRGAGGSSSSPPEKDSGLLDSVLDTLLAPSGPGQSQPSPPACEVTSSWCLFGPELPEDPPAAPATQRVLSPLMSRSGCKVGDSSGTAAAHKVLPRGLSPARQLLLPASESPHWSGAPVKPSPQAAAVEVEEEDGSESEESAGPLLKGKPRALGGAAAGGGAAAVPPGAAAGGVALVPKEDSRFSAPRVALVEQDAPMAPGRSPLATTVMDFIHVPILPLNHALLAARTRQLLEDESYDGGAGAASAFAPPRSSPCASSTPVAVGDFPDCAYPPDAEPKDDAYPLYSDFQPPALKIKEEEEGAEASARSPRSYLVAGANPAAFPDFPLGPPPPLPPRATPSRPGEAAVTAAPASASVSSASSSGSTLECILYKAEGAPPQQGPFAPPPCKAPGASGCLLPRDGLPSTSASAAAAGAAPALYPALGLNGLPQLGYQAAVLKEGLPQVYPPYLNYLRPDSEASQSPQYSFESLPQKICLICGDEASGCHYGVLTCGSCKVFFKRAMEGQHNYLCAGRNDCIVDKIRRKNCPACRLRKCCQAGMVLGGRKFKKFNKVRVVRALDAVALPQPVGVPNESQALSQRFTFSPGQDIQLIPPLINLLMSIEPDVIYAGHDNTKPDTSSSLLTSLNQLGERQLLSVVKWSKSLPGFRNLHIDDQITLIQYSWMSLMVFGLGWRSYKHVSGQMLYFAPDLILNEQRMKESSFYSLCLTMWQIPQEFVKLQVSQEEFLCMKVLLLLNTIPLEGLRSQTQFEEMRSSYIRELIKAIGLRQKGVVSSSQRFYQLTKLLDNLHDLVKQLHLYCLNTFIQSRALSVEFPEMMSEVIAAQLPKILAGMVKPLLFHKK
Chain of Thyrotropin-releasing hormone receptor (Homo sapiens) (P34981 whole entry, looked up): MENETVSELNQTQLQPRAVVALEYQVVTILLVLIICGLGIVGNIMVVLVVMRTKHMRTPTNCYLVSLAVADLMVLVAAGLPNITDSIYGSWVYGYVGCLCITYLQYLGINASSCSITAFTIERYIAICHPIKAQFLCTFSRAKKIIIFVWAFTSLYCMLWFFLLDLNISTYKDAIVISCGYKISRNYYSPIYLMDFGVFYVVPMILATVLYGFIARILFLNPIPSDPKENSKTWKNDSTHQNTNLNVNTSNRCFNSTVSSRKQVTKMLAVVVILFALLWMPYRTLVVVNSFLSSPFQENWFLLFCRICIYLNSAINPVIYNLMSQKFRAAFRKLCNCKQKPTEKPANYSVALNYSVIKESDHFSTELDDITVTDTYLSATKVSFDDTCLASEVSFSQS
Chain of Estrogen receptor beta (Homo sapiens) (Q92731 whole entry, looked up, the tested form may be a part): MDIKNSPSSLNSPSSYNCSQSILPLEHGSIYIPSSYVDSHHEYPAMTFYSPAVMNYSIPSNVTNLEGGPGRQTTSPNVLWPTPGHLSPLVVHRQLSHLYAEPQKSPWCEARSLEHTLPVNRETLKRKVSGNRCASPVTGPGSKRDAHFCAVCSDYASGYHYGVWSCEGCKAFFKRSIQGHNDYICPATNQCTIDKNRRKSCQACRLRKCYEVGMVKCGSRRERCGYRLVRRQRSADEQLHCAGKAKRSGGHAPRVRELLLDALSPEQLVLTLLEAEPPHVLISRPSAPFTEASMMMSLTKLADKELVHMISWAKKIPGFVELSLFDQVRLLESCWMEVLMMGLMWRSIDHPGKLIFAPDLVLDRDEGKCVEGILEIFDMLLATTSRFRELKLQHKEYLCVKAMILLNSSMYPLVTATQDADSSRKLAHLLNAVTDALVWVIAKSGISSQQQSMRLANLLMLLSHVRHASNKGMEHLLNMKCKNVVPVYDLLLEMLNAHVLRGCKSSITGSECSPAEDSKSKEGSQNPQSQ
Chain of Androgen receptor (Homo sapiens) (P10275 whole entry, looked up): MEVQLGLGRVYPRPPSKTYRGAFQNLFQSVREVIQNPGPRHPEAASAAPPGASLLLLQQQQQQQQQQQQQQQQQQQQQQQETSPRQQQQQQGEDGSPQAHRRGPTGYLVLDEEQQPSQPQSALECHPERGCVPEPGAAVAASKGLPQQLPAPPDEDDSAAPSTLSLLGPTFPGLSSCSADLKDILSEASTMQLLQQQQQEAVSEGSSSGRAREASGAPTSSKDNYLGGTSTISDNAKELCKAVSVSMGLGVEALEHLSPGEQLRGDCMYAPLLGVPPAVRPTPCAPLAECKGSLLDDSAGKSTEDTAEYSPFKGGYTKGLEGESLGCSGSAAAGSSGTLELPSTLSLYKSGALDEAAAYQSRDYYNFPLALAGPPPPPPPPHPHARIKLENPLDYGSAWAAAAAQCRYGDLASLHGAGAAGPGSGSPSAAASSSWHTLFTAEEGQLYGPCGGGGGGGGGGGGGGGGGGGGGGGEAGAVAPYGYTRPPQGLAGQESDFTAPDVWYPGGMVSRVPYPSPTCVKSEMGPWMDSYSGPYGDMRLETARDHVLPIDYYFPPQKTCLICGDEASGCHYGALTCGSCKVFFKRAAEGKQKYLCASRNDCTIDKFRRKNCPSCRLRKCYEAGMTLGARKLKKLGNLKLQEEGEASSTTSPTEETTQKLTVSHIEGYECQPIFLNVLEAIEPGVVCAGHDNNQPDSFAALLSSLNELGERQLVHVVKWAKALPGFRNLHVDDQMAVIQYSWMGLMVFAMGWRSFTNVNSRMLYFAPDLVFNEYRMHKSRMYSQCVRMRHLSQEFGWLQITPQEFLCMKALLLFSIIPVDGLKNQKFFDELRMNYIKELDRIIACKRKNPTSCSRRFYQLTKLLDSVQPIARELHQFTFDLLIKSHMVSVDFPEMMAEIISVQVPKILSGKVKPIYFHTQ
Chain of Thyrotropin receptor (Homo sapiens) (P16473 whole entry, looked up): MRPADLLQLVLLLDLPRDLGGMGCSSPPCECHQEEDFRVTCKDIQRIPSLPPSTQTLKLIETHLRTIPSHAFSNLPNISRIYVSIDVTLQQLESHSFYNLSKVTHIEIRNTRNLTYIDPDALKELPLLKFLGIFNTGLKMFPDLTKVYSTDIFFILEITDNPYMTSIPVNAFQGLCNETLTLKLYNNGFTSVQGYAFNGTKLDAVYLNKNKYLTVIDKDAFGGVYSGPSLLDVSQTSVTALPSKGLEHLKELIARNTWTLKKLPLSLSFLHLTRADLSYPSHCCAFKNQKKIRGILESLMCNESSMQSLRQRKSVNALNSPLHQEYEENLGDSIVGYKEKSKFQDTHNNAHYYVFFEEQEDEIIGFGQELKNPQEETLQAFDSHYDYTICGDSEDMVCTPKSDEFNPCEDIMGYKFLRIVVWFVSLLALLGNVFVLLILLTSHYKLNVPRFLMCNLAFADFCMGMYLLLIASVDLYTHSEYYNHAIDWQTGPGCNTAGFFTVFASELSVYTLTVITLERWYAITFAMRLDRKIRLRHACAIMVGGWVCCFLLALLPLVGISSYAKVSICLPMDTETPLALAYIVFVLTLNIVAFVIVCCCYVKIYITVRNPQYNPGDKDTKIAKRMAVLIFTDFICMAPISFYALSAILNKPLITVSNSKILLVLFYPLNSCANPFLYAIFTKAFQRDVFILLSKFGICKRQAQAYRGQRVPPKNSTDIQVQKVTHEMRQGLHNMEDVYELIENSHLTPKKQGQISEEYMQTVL
Chain of Estrogen receptor (Homo sapiens) (P03372 whole entry, looked up): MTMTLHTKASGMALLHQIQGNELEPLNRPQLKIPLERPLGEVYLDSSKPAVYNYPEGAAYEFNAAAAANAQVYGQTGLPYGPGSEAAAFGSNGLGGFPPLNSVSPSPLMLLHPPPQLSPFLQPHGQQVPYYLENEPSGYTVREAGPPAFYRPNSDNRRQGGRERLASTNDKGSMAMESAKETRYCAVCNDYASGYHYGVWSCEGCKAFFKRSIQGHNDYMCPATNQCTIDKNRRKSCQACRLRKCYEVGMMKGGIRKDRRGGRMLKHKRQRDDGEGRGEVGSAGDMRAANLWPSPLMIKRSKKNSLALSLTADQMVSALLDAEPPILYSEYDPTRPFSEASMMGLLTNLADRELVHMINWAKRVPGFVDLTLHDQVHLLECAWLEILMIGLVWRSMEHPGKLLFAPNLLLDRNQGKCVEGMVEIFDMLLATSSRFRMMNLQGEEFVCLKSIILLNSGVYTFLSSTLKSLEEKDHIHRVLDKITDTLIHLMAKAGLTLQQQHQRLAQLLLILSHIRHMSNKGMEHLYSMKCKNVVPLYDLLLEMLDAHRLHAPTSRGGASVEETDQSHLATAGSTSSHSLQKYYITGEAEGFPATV

CC(C)c1ccc(C(C)C)cc1
not listed: [19] | [20]
inactive: all other assays above

CCCCCCCCO
not listed: [6] | [17] | [18] | [20]
inactive: all other assays above

CC(=O)CC(=O)N(C)C
not listed: [19] | [20]
inactive: all other assays above

CCCCC(=O)O
not listed: [6] | [19] | [20]
inactive: all other assays above

CC(C=O)Cc1ccc(C(C)(C)C)cc1 (stereo not given)
not listed: [7]
inactive: all other assays above

NC(=O)NC(N)=O
not listed: [19] | [20]
inactive: all other assays above

CO[Si](CCCNCCN)(OC)OC
8.76 µM (active) and inactive: [1]
31.4 µM (active) and inactive: [15]
not listed: [6] | [7] | [14]
inactive: all other assays above

O=Cc1ccc(CO)o1
not listed: [6] | [20]
inactive: all other assays above

O=[N+]([O-])c1ccccc1C(F)(F)F
59.8 µM (active) and inactive: [7]
not listed: [6] | [8]
inactive: all other assays above

CCCN(CCC)C(=O)SCC
not listed: [6]
inactive: all other assays above

Cc1cc(CC(=O)O)n(C)c1C(=O)c1ccc(Cl)cc1
not listed: [7] | [16] | [19] | [20]
inactive: all other assays above

OCC(O)CS (stereo not given)
not listed: [6]
inactive: all other assays above

CCCCCNCCCCC
not listed: [7] | [19] | [20]
inactive: all other assays above

C1CCCNCC1
not listed: [6] | [20]
inactive: all other assays above

Cc1ccncc1
not listed: [20]
inactive: all other assays above

OCC(CO)(CO)CO
not listed: [6] | [20]
inactive: all other assays above
